High-throughput results: PubChem, several laboratories
Hits are enriched below; roughly 1.5% of the tested compounds scored in any of these assays.
hDAT+cocaine: changed human dopamine transporter uptake under cocaine IC80; LLC-PK1 hDAT cells, [14C]-dopamine uptake with cocaine IC80; actives deviate in either direction; 110,000 compounds, 1.3% hits; B-score at 10 µM;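 active means Z score or B-score, a plate-position-corrected score, falls beyond the plate's 99.7% confidence bounds, in either direction; inactive means both scores lie inside the 99.7% bounds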
Target sequence (Q01959 whole entry, looked up): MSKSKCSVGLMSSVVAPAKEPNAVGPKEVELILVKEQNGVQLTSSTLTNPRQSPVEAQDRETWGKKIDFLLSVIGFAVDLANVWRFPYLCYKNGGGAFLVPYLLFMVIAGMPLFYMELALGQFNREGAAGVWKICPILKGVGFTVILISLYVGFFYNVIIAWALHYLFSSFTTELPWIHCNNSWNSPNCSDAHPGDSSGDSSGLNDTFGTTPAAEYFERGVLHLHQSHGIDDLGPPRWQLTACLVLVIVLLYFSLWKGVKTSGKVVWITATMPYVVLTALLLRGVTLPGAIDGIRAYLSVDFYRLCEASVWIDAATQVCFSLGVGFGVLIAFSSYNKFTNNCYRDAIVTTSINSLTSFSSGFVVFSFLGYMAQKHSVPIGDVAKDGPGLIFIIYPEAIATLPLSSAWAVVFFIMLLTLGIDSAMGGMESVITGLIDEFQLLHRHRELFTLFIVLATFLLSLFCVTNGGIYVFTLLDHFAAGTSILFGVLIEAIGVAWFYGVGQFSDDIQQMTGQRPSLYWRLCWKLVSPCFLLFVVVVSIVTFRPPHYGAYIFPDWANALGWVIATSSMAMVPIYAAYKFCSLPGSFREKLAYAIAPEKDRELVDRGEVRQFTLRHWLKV
MRP-1 activ: activators of MRP-1; viability increase, % at 10 µM; 140,000 compounds, 0.61% hits; H69AR cells + doxorubicin, viability rescue, CellTiter-Glo; AID 799;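 active means viability gain under doxorubicin at or above a set limit, the compound median plus 3 SD, cut at about 4.7% in these data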;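 further: MRP-1 overexpressing cells given doxorubicin 25 µM after compound pretreatment; 18-22 h compound pretreatment then 72 h with doxorubicin before readout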
MRP resist rev: compounds reversing MRP-mediated drug resistance; H69AR cells + 2 uM doxorubicin, CellTiter-Glo, 72 h; differential viability (reversal), % at 10 µM; 85,000 compounds, 0.04% hits;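 active means viability drop by adding the cancer drug above about 55%, with treated viability meeting a 40% cutoff, limit read from the data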;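 further: larger differential means the compound sensitizes cells more to doxorubicin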
Large screens that a line does not name were inactive.

O=C(NC(=S)NC(=O)c1ccccc1F)c1ccccc1F	MRP-1 activ 7.1 (no result: hDAT+cocaine, MRP resist rev)
Cc1ccc(Cn2nnc3c(=O)[nH]c(C4CCN(S(=O)(=O)c5ccccc5)CC4)nc32)cc1	hDAT+cocaine 2.88 (no result: MRP resist rev)
CCn1nc(NC(=O)c2ccncc2)c2cc3cc(C)ccc3nc21	hDAT+cocaine 2.22 (no result: MRP resist rev)
CCC1SC2=NC(C)=C(C(=O)OCCOC)C(/C=C/c3ccccc3OC)N2C1=O (centres undefined)	hDAT+cocaine -7.6
Nc1nnc(SCc2cccnc2)s1	none
Cc1c(N=Cc2cc(Br)cc(Br)c2O)cccc1C(=O)O	none (no result: hDAT+cocaine, MRP resist rev)
CCn1nc(NC(=O)c2ccncc2)c2cc3ccc(C)cc3nc21	none
Cc1c(NC(=O)/C(=C\c2ccccc2)NC(=O)c2ccccc2)c(=O)n(-c2ccccc2)n1C	hDAT+cocaine -8.77 (no result: MRP resist rev)
CC(=O)c1c(C)nn(CC(O)COc2ccc3c(c2)CCC3)c1C (centres undefined)	hDAT+cocaine 15
CCOC(=O)n1c(SCC(N)=O)nc2ccccc21	none
Cc1cccc(NC2SC(=O)N(c3ccccc3)C2=O)c1 (centres undefined)	none
O=C(CSCCO)Nc1ccc(C23CC4CC(CC(C4)C2)C3)cc1	none
O=c1c2cnn(-c3ccccc3)c2nnn1Cc1ccccn1	hDAT+cocaine 2.66
O=C(N/N=C/c1ccc(-c2ccc([N+](=O)[O-])cc2)o1)C(O)c1ccccc1 (centres undefined)	MRP-1 activ 5.5 (no result: hDAT+cocaine, MRP resist rev)
O=C(CC1SC(=O)N(c2ccccc2)C1=O)Nc1ccccc1 (centres undefined)	MRP-1 activ 6.8
O=C(NCc1cccnc1)c1ccccc1[N+](=O)[O-]	none (no result: hDAT+cocaine, MRP resist rev)
COC(=O)c1ccc(CSc2nnc(Nc3ccccc3OC)s2)o1	hDAT+cocaine 3.5 (no result: MRP resist rev)
c1ccc2[nH]c(CN3CCN(c4ncnc5c4oc4ccccc45)CC3)nc2c1	none
Cc1cc(C)c(-c2cc(NC(=O)COC(=O)c3ccc(CO)cc3)n(-c3ccccc3)n2)cc1C	none (no result: hDAT+cocaine, MRP resist rev)
COC(=O)c1[nH]c2ccc(C)cc2c1NC(=O)CN1CCN(c2ccccc2)CC1	none
C/C(=N\NC(=O)C(C)Nc1cccc(Cl)c1)c1ccc([N+](=O)[O-])cc1 (centres undefined)	none (no result: hDAT+cocaine, MRP resist rev)
CC1=C(C(=O)OC(C)C)C(c2cccc(F)c2)N2C(=O)C(C)SC2=N1 (centres undefined)	MRP-1 activ 5.3
COc1ccc(N(CCCN2C(=O)c3cccc4cccc(c34)C2=O)C(=O)c2cccs2)cc1	none (no result: hDAT+cocaine, MRP resist rev)
COc1cc(/C=N/N2CCN(C3c4ccccc4-c4ccccc43)CC2)ccc1O	hDAT+cocaine -1.76 (no result: MRP resist rev)
O=C(NCc1ccc2c(c1)OCO2)c1ccc2c(c1)S(=O)(=O)c1ccccc1C2=O	none (no result: MRP-1 activ, MRP resist rev)
COC(=O)c1[nH]c2ccc(C)cc2c1NC(=O)CN1CCN(C(=O)c2ccccc2)CC1	hDAT+cocaine 2.7
CCc1ccc(NC(=O)C(=O)N/N=C(\C)CC(=O)Nc2ccccn2)cc1	none (no result: hDAT+cocaine, MRP resist rev)
CCN1CCN(Cc2ccc(NC(=O)c3ccc(C)c(NC(=O)c4ccno4)c3)cc2C(F)(F)F)CC1	none (no result: MRP-1 activ, MRP resist rev)
Cc1ccccc1Nc1ncnc2c1cnn2-c1ccccc1	hDAT+cocaine 3.11
COc1ccccc1NC(=O)CSCc1nc2ccccc2[nH]1	none (no result: hDAT+cocaine, MRP resist rev)
Clc1ccccc1Cn1nnc2c(Nc3ccccc3)ncnc21	MRP-1 activ 4.7 (no result: MRP resist rev)
O=C(Nc1c(Cl)cc(Cl)cc1C(=O)NCCN1CCOCC1)c1ccc(Cl)cc1Cl	none
C/C=C(\C)C(=O)NCCN1C2=NC[C@@H](Cc3ccccc3)N2C[C@@H]1Cc1ccc(OC)cc1	none (no result: MRP-1 activ, MRP resist rev)
CCc1cc(SC#N)cc(CC)c1NC(=O)CCl	none (no result: hDAT+cocaine, MRP resist rev)
COc1cc(OC)cc(C(=O)NCC(=O)OCC(=O)c2ccc3c(c2)-c2ccccc2C3)c1	none (no result: hDAT+cocaine, MRP resist rev)
COc1ccc(C(C)=O)cc1CSc1nnc(Nc2ccccc2C)s1	MRP-1 activ 6.0 (no result: hDAT+cocaine, MRP resist rev)
CCCc1nc(C)c2c(=O)[nH]c(-c3cc(S(=O)(=O)N4CCN(CC)CC4)ccc3OCC)nn12	none (no result: MRP-1 activ, MRP resist rev)
CCOC(=O)C1(O)CC(C)=NN1C(=O)c1cccc(Cl)c1 (centres undefined)	none (no result: hDAT+cocaine, MRP resist rev)
Cn1nnc(NCc2cc(Br)ccc2OCc2cccs2)n1	hDAT+cocaine 9.76
CS(=O)(=O)N1c2ccccc2[C@@]2(Br)C[C@H]3C(=O)N[C@@H](Cc4ccccc4)C(=O)N3[C@@H]12	none (no result: MRP-1 activ, MRP resist rev)
Cn1cc(Br)c(C(=O)NNC(=O)c2ccc(Cl)cc2)n1	MRP-1 activ 6.4 (no result: hDAT+cocaine, MRP resist rev)
CC1(C)CC[C@]2(CO)[C@@H](O)C[C@]3(C)C(=CCC4[C@@]5(C)CC[C@H](O)C(C)(C)C5CC[C@]43C)[C@@H]2C1 (some centres undefined)	none (no result: MRP-1 activ, MRP resist rev)
COc1ccc(CCNC(=O)COc2ccc(S(=O)(=O)N3CCOCC3)cc2)cc1OC	none
O=C(c1c(O)c2ccccc2oc1=O)C1CCCCC1	none
CCCC(C(=O)NCc1ccc(OC)cc1)N(Cc1ccco1)C(=O)c1snc(C(N)=O)c1N (centres undefined)	none
COc1ccc(C(C)=O)cc1CSc1nnc(Nc2ccc(C)cc2C)s1	none (no result: hDAT+cocaine, MRP resist rev)
NNc1ncnc2c1cnn2-c1ccccc1	none
Cc1cccc(OCCNC(=O)c2ccc(Oc3ccc(C(F)(F)F)cc3[N+](=O)[O-])cc2)c1	MRP-1 activ 8.2 (no result: MRP resist rev)
O=C(/C(=C/c1ccccc1Cl)c1ccccc1)N1CCOCC1	none (no result: hDAT+cocaine, MRP resist rev)
Cc1ccc2cc(CN(CCCN3CCOCC3)C(c3nnnn3Cc3ccco3)C(C)C)c(=O)[nH]c2c1C (centres undefined)	hDAT+cocaine 3.67 (no result: MRP-1 activ)
O=C(NCc1ccccc1)c1onc(CSc2ccc(F)c(F)c2)c1C(=O)NCc1ccccc1	none (no result: MRP-1 activ, MRP resist rev)
CCOC(=O)c1c(NC(=O)CSc2nnc3c(n2)[nH]c2ccccc23)sc2c1CCN(C)C2	none (no result: MRP-1 activ, MRP resist rev)
COC(=O)c1ccccc1NC(=O)C(CCS(C)(=O)=O)NC(C)=O (centres undefined)	none
Nc1nc(CSc2n[nH]c(-c3ccccc3)n2)nc(Nc2ccccc2)n1	none
Cc1cc(C)nc(SCc2nnc(SCC(=O)Nc3nccs3)n2Cc2ccco2)n1	none
COc1cc(C)ccc1N(CCCN1C(=O)c2cccc3cccc(c23)C1=O)C(=O)c1cccs1	MRP-1 activ 8.7 (no result: hDAT+cocaine, MRP resist rev)
CC(O)Cc1cn(CC(=O)N2CCN(C(=O)OC(C)(C)C)CC2)nn1 (centres undefined)	none (no result: MRP-1 activ, MRP resist rev)
COCc1cc(C)nc(OCC(=O)N/N=C/c2ccc(-c3cc([N+](=O)[O-])ccc3C)o2)c1C#N	MRP-1 activ 4.7 (no result: MRP resist rev)
COc1cc(/C=N/NC(=O)CCC(=O)NCc2ccccc2)cc(OC)c1OC	none (no result: hDAT+cocaine, MRP resist rev)
FC(F)(F)c1cc(C(F)(F)F)c2ccc(N3CCN(c4ccc(Cl)cc4)CC3)nc2n1	none (no result: MRP resist rev)
O=C(Nc1ccc2c(c1)OCCO2)c1c(F)cccc1F	none
COc1ccc(NC(=O)CSc2nc3ccccc3c(=O)n2CCCN2CCCCC2)c(OC)c1	none
Cc1ccc(COc2ccsc2-c2n[nH]c(=S)n2C)cc1	none (no result: MRP resist rev)
COC(=O)[C@@H]1CC[C@H](C)[C@@H](c2ccc(C)cc2)N1C(=O)c1ccc(/C=N/OCC[C@@H]2C=C[C@H](OC(C)=O)[C@@H](COC(C)=O)O2)cc1	none (no result: hDAT+cocaine, MRP resist rev)
O=C(c1ccccc1NS(=O)(=O)c1cccs1)N1CCCC1	none
Cc1cccc(N(CC(=O)NC2CCCCC2)C(=O)CCCC(=O)Nc2ccccn2)c1	hDAT+cocaine 2.18
COc1ccc(CNC(=O)C2(CC3CC(c4ccccc4)=NO3)CCNCC2)cc1 (centres undefined)	none (no result: MRP-1 activ, MRP resist rev)
COc1ccc(/C=N/NC(=S)Nc2cccc(C(=O)O)c2)cc1OC	none (no result: hDAT+cocaine, MRP resist rev)
Cc1cc(C)c(-c2cc(NC(=O)CSc3n[nH]c(N)n3)n(-c3ccccc3)n2)cc1C	hDAT+cocaine 3.29 (no result: MRP resist rev)
Cc1ccccc1NC(=O)c1ccc(CN2CCC(Cc3ccccc3)CC2)cc1	hDAT+cocaine -3.73 (no result: MRP resist rev)
Cn1cc(Br)c(C(=O)NNC(=O)c2cccc(Br)c2)n1	none (no result: hDAT+cocaine, MRP resist rev)
N#Cc1nc(COc2ccc(Cl)cc2Cl)oc1N1CCN(c2ccccc2)CC1	none
